From ChEMBL document CHEMBL1157539, “Thousands of chemical starting points for antimalarial lead identification” (Nature, 2010)

Key:
Format in all cases: functional
Plasmodium falciparum [1] = test: GSK_TCMDC: Inhibition of Plasmodium falciparum 3D7 in whole red blood cells, using parasite LDH activity as an index of growth. Test compounds present at 2uM
Plasmodium falciparum [2] = test: GSK_TCMDC: Inhibition of Plasmodium falciparum Dd2 in whole red blood cells, using parasite LDH activity as an index of growth. Test compounds present at 2uM
HepG2 = test: GSK_TCMDC: Percent inhibition of human HepG2 cell line. Test compounds present at 10uM.

Structure (SMILES) | Inhibition (Plasmodium falciparum [1]) | Inhibition (Plasmodium falciparum [2]) | Inhibition (HepG2)
NCc1ccc(CNCc2ccc(-c3ccc(-c4nc5cc(F)ccc5[nH]4)cc3)cc2)cc1.O=C(O)C(F)(F)F | 100% | 99% | 12%
Cc1cccc2nc(-c3cccc(-c4ccc(NC(=O)Cc5c[nH]cn5)cc4)c3)[nH]c12 | 100% | 93% | 4%
O=C(CC(c1ccccc1)c1ccccc1O)N1CCOCC1 (stereo not given) | 84% | 5% | 30%
O=C(Nc1cccc(F)c1)N1CCC(NS(=O)(=O)c2ccc(Br)cc2)CC1 | 93% | 23% | 4%
COc1cc2c(cc1C(F)(F)F)N(C(=O)Nc1cc(-c3ccncc3)cc(-c3cccnc3)c1)CC2 | 95% | 50% | 64%
COc1ccccc1C(C)NCC(=O)Nc1ccccc1Sc1ccccc1 (stereo not given) | 89% | 7% | 0%
CC1CN(Cc2ccccc2)CCN1c1ccc(NC(=O)c2cccs2)cc1.O=C(O)C(F)(F)F (stereo not given) | 96% | 96% | 0%
O=C(Nc1cccc(C(F)(F)F)c1)c1cccc(S(=O)(=O)NCC2CCCN(CC3CCCCC3)C2)c1.O=C(O)C(F)(F)F (stereo not given) | 99% | 11% | 17%
Cc1ccc(NC(=O)N2CCC(n3c(-c4ccccc4)nc4cccnc43)CC2)cc1F | 96% | 85% | 23%
Nc1cccc(CNCc2ccc(-c3ccc(-c4nc5cc(F)ccc5[nH]4)s3)cc2)c1.O=C(O)C(F)(F)F | 100% | 93% | 12%
O=C(NCc1ccc(Cl)cc1)c1ccc(CN2CCCN(Cc3cccc(O)c3)CC2)cc1.O=C(O)C(F)(F)F | 82% | 12% | 25%
Cl.NOCCCCOc1ccccc1 | 99% | 2% | 12%
CCc1nnc2sc(-c3cccc(NC(=O)c4ccc(OC)c(Cl)c4)c3)nn12 | 92% | 55% | 3%
CC(C)n1ncc2c(C(=O)N3CCCCCC3)cc(-c3ccccc3)nc21 | 97% | 42% | 0%
CC(C)CCN1CCCN(Cc2ccc(C(=O)Nc3ccc(F)c(F)c3)cc2)CC1.O=C(O)C(F)(F)F | 88% | 27% | 36%
CCOC(=O)c1cn(CC)c2cc(N(C)CCc3ccc(OC)c(OC)c3)c(F)cc2c1=O.Cl | 92% | 96% | 9%
Cc1nc2ccc(-c3nc4cc(N)ccc4[nH]3)cc2[nH]1 | 94% | 80% | 6%
CC(C)(C)N1CCC(N(Cc2ccc(-c3ccc(C(F)(F)F)cc3)cc2)C(=O)Cn2c(CCc3cccc(F)c3F)nc(=O)c3cccnc32)CC1.O=C(O)C(O)C(O)C(=O)O | 100% | 53% | 94%
Cc1cc(=NN=Cc2ccccc2)c2cc(C(F)(F)F)ccc2[nH]1 | 100% | 97% | 30%
CC1CN(Cc2ccc(-c3cccc(-c4nc5cc(F)ccc5[nH]4)c3)cc2)CC(C)O1.O=C(O)C(F)(F)F (stereo not given) | 93% | 20% | 28%

Structure (SMILES) | Inhibition (Plasmodium falciparum [1]) | Inhibition (Plasmodium falciparum [2]) | Inhibition (HepG2)
Nc1ncc(-c2ccsc2)c2ccc(-c3cc(NCc4ccccc4)ncn3)cc12 | 100% | 86% | 0%
NS(=O)(=O)c1cccc(Nc2nc(N[C@@H]3CCNC3)nc3cc[nH]c(=O)c23)c1.O=C(O)C(F)(F)F | 99% | 98% | 7%
Cn1nc(C(F)(F)F)c(-c2ccc(Br)cc2)c1NC(=O)Nc1ccc(F)cc1F | 99% | 99% | 16%
O=C(Nc1cccc(CN2CCN(Cc3cccc(O)c3)CC2)c1)c1ccc(Cl)c(Cl)c1.O=C(O)C(F)(F)F | 100% | 35% | 28%
Cc1ccc(NC(=O)c2cc([N+](=O)[O-])ccc2NCc2cccnc2)cc1Cl | 86% | 58% | 9%
CS(=O)(=O)CCOCc1ccc(-c2ccc3ncnc(Nc4ccc(OCc5cccc(F)c5)c(Cl)c4)c3c2)o1 | 96% | 43% | 1%
CC(C)COc1ccc(Cl)cc1Cc1nc(-c2nc3ccc(CN4CCCC4)cc3[nH]2)co1.Cl | 100% | 66% | 50%
COc1c(C2CCN(CCN3CCC(CNC(=O)c4ccc(-c5ccc(C#N)cc5)cc4)CC3)CC2)ccc2c1CCCC2 | 100% | 100% | 96%
CN(CCCCCNC(=O)/C=C/c1ccc(Cl)c(Cl)c1)CCc1c[nH]c2ccccc12 | 91% | 18% | 40%
COc1ccc(CN2CCCN(Cc3cccc(NC(=O)c4ccc(-c5ccccc5)cc4)c3)CC2)cc1.O=C(O)C(F)(F)F | 94% | 24% | 37%
CC(O)C1CCCCN1C(=O)c1cccc(-c2cccc(-c3nc4ccccc4[nH]3)c2)c1 (stereo not given) | 99% | 76% | 20%
CCCc1cnc2nc(N)nc(N)c2c1C | 93% | 3% | 68%
CCN(CC)c1ccc(C(c2ccc(N(CC)CC)cc2)c2cccc([N+](=O)[O-])c2)cc1 | 91% | 68% | 39%
Cc1ccc(C2(C)CC(C)(C)N(C(=O)COc3ccc4ccccc4c3)c3ccccc32)cc1 (stereo not given) | 100% | 98% | 0%
O=C(Nc1cc(Cl)ccc1O)c1cc(-c2ccccc2O)no1 | 95% | 79% | 0%
CN(C)C(=O)c1ccc(CN(Cc2ccc(OC(C)(C)C)cc2)Cc2ccc3c(c2)OCCO3)cc1 | 95% | 96% | 0%
COc1ccc2nccc([C@@H](O)CN3CCC(NC(=O)C(c4cc5ccccc5o4)N4CCN(c5ccc(F)cc5)CC4)CC3)c2c1 (stereo not given in full) | 100% | 98% | 15%
Cc1cccc2nc(-c3ccc(-c4ccc(NC(=O)Nc5ccc(Cl)cc5)cc4)s3)[nH]c12 | 100% | 100% | 78%
CC(C)Sc1nc2c(c(=O)n1CCc1ccccc1)C1(CCCC1)Cc1ccccc1-2 | 100% | 88% | 0%
COc1cc2c(C3CCN(CC4CCN(C(=O)/C=C/c5ccc(Cl)c(Cl)c5)CC4)CC3)c[nH]c2cn1 | 100% | 88% | 27%

Structure (SMILES) | Inhibition (Plasmodium falciparum [1]) | Inhibition (Plasmodium falciparum [2]) | Inhibition (HepG2)
CCN1CCC(N(Cc2ccc(-c3ccc(C(F)(F)F)cc3)cc2)C(=O)Cn2c(CCc3cccc(F)c3F)nc(=O)c3ccccc32)CC1.O=C(O)C(O)C(O)C(=O)O | 95% | 95% | 99%
O=C1OC(c2ccccc2)(c2ccccc2)CN1C1CCN(Cc2ccc(O)c(Cl)c2)C1 (stereo not given) | 100% | 93% | 10%
Cc1nnc2c(NC(=O)NC3CCCC3)cc3ccc(-c4cccc(CN(C)C)c4)cc3n12 | 90% | 25% | 42%
Cc1nc(C)c(CC(=O)Nc2ccc(-c3cccc(-c4nc5cc(C(F)(F)F)ccc5[nH]4)c3)cc2)s1 | 86% | 4% | 67%
CCOC(=O)c1ccc2[nH]c(-c3ccc(C(=O)NCc4ccc(C(C)(C)C)cc4)cc3)nc2c1 | 94% | 34% | 0%
O=C(Nc1ccc(Cl)cc1)c1ccc(CN2CCCN(Cc3ccc(F)cc3)CC2)cc1.O=C(O)C(F)(F)F | 91% | 8% | 48%
CC(=NNC(=N)N)C(=O)Nc1ccc(Cl)c(Cl)c1.O=S(=O)(O)O | 100% | 97% | 0%
COc1cc(Cc2cnc(N)nc2N)ccc1OCc1ccc(-c2csnn2)cc1 | 97% | 0% | 33%
CCC(=O)Nc1ccc(Nc2nc(C)cc(N3CCCC3)n2)cc1 | 91% | 2% | 34%
O=C(Nc1cccc(F)c1)N1CCC(CN2CCOC(c3ccccc3)(c3ccccc3)C2)CC1 | 96% | 97% | 12%
CCCC(=O)Nc1ccc(Nc2nc(C)cc(N3CCCC3)n2)cc1 | 100% | 46% | 31%
CCC[C@@H]([C@@H](CC1CCCCC1)C(=O)N[C@H](C(=O)Nc1nccs1)[C@@H](C)OCc1ccccc1)N(O)C=O | 100% | 99% | 51%
O=C(c1ccc([N+](=O)[O-])o1)N1CCC(c2cn(Cc3cccc(F)c3)c3ccccc23)CC1 | 97% | 95% | 1%
COc1ccc(CNc2nc(NCc3ccccc3)c3cc(OC)c(OC)cc3n2)cc1OC | 100% | 99% | 24%
CC(C)C[C@@H](NC(=O)OC(C)(C)C)C(=O)Nc1ccc(Cc2ccc(NC(=O)[C@@H](CC(C)C)NC(=O)OC(C)(C)C)cc2)cc1 | 96% | 96% | 8%
Cc1ccc2nc(Cl)c3cc(C(=O)NCCCN4CCCC4)sc3c2c1 | 89% | 40% | 26%
CN(C)CCC(O)C=C(c1ccc(Cl)cc1)c1ccc(Cl)cc1 (stereo not given) | 93% | 85% | 33%
COc1cc(Nc2nccc(N3CCC(NC(=O)Nc4cccc(C(C)=O)c4)C3)n2)cc(OC)c1OC (stereo not given) | 91% | 34% | 8%
Cl.OCCNc1nc(Nc2ccc(F)cc2)nc2ccccc12 | 94% | 73% | 10%
Cc1cc(C(=O)Nc2ccc3c(c2)CCN3C2CCN(Cc3cccc(F)c3F)C2)no1 (stereo not given) | 95% | 94% | 0%
